Screens as filed in PubChem.
LEDGF integ inh – blocks HIV-1 LEDGF/p75-dependent DNA integration; 370,000 compounds, 0.64% hits; inhibition, % at 3.7 µM; TR-FRET IN-LEDGF/p75 DNA integration, Eu/Cy5; AID 743269;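 active = inhibition above the screen-wide mean plus 3 SD, cut at about 13% in these data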;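 also: signal is the Cy5 over europium emission ratio at 671 and 618 nm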
ABHD5 PLIN5 PPI – inhibitors of human ABHD5-perilipin-5 interaction; Q00G26+Q8WTS1; inhibition, % at 4 µM; Split G. princeps luciferase complementation, luminescence, 4 h; 360,000 compounds, 0.78% hits; AID 602281;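 active = inhibition above the mean inhibition across every tested compound plus 3 SD, cut at about 22% in these data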
Target sequence (Q00G26 whole entry, looked up): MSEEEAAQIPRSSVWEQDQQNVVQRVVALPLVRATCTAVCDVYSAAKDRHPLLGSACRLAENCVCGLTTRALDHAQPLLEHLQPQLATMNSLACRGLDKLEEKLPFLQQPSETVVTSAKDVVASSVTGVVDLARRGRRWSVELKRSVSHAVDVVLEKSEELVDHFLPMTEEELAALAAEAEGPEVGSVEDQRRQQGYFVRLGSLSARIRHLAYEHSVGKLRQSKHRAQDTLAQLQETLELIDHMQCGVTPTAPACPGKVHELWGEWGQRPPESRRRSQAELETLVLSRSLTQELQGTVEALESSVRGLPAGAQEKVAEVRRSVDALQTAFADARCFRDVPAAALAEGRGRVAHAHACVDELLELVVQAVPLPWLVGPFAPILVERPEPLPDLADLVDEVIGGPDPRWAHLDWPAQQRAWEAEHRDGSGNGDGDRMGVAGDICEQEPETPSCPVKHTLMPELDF
Target sequence (Q8WTS1 whole entry, looked up): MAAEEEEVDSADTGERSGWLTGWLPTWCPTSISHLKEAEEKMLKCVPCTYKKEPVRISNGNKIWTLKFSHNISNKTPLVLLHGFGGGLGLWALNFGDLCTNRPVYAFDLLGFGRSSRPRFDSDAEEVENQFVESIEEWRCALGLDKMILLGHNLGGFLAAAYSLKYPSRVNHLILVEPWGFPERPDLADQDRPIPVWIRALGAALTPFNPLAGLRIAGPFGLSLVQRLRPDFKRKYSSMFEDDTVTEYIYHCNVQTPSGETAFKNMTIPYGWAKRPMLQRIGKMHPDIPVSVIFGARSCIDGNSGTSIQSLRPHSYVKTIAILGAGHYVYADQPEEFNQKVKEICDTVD
MBD2 DNA inh – blocks human MBD2 binding to methylated DNA; 370,000 compounds, 0.31% hits; Q9UBB5; TR-FRET, MBD2 binding to methylated oligonucleotide; inhibition, % at 4.4 µM; in the data active = inhibition above about 13%
PRMT1 inh – inhibitors of human PRMT1; Q99873; recombinant PRMT1, activity-based probe fluorescence polarization; AID 652257; inhibition, % at 2.79 µM; 370,000 compounds, 1.3% hits;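 active = inhibition above about 21% made by adding two undisclosed values, limit read from the data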
UHRF1 MBD2 ctr – blocks human UHRF1 binding to methylated DNA. Q96T88. UHRF1 binding to methylated oligo, TR-FRET. inhibition, % at 4.4 µM. 370,000 compounds, 0.75% hits; in the data active = inhibition above about 21%;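 also: UHRF1 SRA domain binding a hemimethylated CpG hairpin DNA probe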
rCAG RNA binder – molecules binding r(CAG) RNA repeats; r(CAG) RNA repeat, TO-PRO-1 dye displacement fluorescence; inhibition, % at 3 µM; 370,000 compounds, 1.3% hits;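 active = inhibition above the plate cutoff, the mean of all test compounds on that plate plus 3 SD, cut at about 35% in these data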;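 also: higher means more dye released from RNA so lower well fluorescence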
rCAG bind conf – r(CAG) RNA repeat binding, confirmation; shares compounds with rCAG RNA binder; TO-PRO-1 dye displacement fluorescence; inhibition, % at 3 µM; 4,300 compounds, 70% hits;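 active = inhibition above a per-plate cutoff, the mean inhibition of sample wells plus 3 SD, cut at about 35% in these data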;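 also: loss of TO-PRO-1 fluorescence as compound displaces dye from 1x1 AA loop RNA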
DNA CAG counter – counter-screen for rCAG RNA binders: DNA CAG dye complex inhibitors; shares compounds with rCAG RNA binder; d(CAG) DNA oligo TO-PRO-1 dye displacement, fluorescence; inhibition, % at 3 µM; 4,300 compounds, 94% hits; AID 652068;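 active = inhibition above its plate's cutoff, the mean test-well inhibition plus 3 SD, cut at about 4.8% in these data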;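 also: hits displace the dye from DNA and so lower well fluorescence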
Numbers stand for hits; – = inactive; · = no result given. Sampled rows, rich in hits. Any-hit rate of the full collection: about 4.1%.

SMILES	LEDGF integ inh	ABHD5 PLIN5 PPI	MBD2 DNA inh	PRMT1 inh	UHRF1 MBD2 ctr	rCAG RNA binder	rCAG bind conf	DNA CAG counter
Cc1[nH][nH]c(=O)c1C(c1cc2c(cc1Br)OCO2)c1c(C)[nH][nH]c1=O	–	–	–	–	–	–	·	·
S=c1[nH]nc(-c2ccco2)n1/N=C/c1ccc(Cl)c(Cl)c1	–	–	–	22	–	41	40	10
N#C/C(=C\c1ccc(C(=O)O)cc1)c1nc2sc3c(c2c(=O)[nH]1)CCCC3	–	–	–	–	–	45.3	54.9	21.6
O=C1COc2ccccc2C(c2nnnn2Cc2ccccc2)N1Cc1cccs1 (configuration not stated)	–	·	–	–	–	–	·	·
O=[N+]([O-])c1ccc(S(=O)(=O)Nc2ccc(-c3ccccc3)cc2)cc1	–	–	–	–	–	45	35	8.7
O=C(O)/C(=C\c1ccc(F)cc1)c1ccc(-c2ccccc2)cc1	–	–	–	–	–	38	40	9.7
Cc1ccccc1CN1CCCCC(NC(=O)c2ccc(-c3ccccc3)cc2)C1=O (configuration not stated)	–	·	–	–	–	–	·	·
COc1ccc(NC(=O)C2CSC(C)(C)N2C=O)cc1 (configuration not stated)	–	–	–	–	–	–	·	·
Cc1c([N+](=O)[O-])cc(S(=O)(=O)Nc2ccc(-c3ccc(N4CCCC4)nn3)cc2)cc1[N+](=O)[O-]	–	–	–	–	–	56.2	65.2	27.7
COc1ccc(Cc2c(-c3ccc(C)cc3)nc3ccc(Cl)cn23)c(C)c1	–	–	–	–	–	–	·	·
COc1cccc(/C=C2/C(=O)NN(c3ccc(C)c(C)c3)C2=O)c1	–	–	–	–	–	71.9	–	9.5
O=C(NC(=S)Nc1ccc(Cl)c(C(=O)O)c1)c1cccc(COc2ccccc2)c1	–	–	–	–	–	71	67	30
O=C(O)c1cc([N+](=O)[O-])ccc1NCCCc1ccccc1	–	–	–	–	–	37	–	6.5
CCC(=O)Nc1nnc(-c2ccncc2)s1	–	–	–	–	–	–	·	·
N#Cc1ccc(OCC(=O)N[C@@H](Cc2ccccc2)c2nc3ccccc3[nH]2)cc1	–	·	–	–	–	–	·	·
CCOc1ccc(-n2c(SCC(=O)Nc3ccc(S(=O)(=O)Nc4nccs4)cc3)nnc2-c2ccc(C(C)(C)C)cc2)cc1	–	·	–	–	–	60	55	25
Cc1ccc(S(=O)(=O)NC(=O)C2(C)CCN2C(=O)C2(c3ccc(Cl)cc3)CC2)cc1 (configuration not stated)	–	–	–	–	–	57.1	–	5.7
CCOc1cc(/C=C2/C(=O)NN(c3cccc(Cl)c3)C2=O)ccc1O	–	–	–	–	–	46.5	–	7.5
O=S(=O)(Nc1nc(CN2CCOCC2)nc2sc3c(c12)CCCC3)c1cc(F)ccc1F	–	–	–	–	–	50	38	9.6
O=C(Nc1ccc2c(c1)OCO2)NC1CCN(S(=O)(=O)c2ccc(F)cc2)CC1	–	·	–	–	–	–	·	·
COc1ccc(-c2cc(-c3nnc(SCC(=O)Nc4cccc(Cl)c4C)n3N)[nH]n2)cc1	–	·	–	–	–	–	·	·
CCCCC[n+]1cccc2c3ccccc3ccc21	–	–	–	–	–	–	·	·
Cc1ccc(-c2cc(C(=O)Nc3ccc(S(=O)(=O)Nc4onc(C)c4C)cc3)[nH]n2)c(O)c1	–	–	–	–	–	84	78	44
Cc1cc(C)c2nc(NNC(=O)c3ccc(S(=O)(=O)N4CCc5ccccc5C4)cc3)sc2c1	20	30	–	–	–	61	50	26
CCOC(=O)CC[C@@]1(C(=O)OCC)C[C@@H](CC(=O)NCC23CC4CC(CC(C4)C2)C3)C(=O)N2CCCC=C21	–	·	–	–	–	–	·	·
SMILES	LEDGF integ inh	ABHD5 PLIN5 PPI	MBD2 DNA inh	PRMT1 inh	UHRF1 MBD2 ctr	rCAG RNA binder	rCAG bind conf	DNA CAG counter
COc1ccc(C(=O)N(C)[C@H]2C[C@H]3c4[nH]c5c(-c6ccccc6)cccc5c4CCN3C(=O)[C@H]2[C@H](C)O)cc1	–	·	–	–	–	–	·	·
CC(C)N(C(C)C)S(=O)(=O)c1ccc(Cl)nc1	–	–	–	–	–	–	·	·
Cc1nc2c(C(=O)O)cnn2c(C)c1Cc1ccccc1F	–	–	–	–	–	–	·	·
CC(C)CNC(=O)OCc1cn(Cc2cccc(F)c2)nn1	–	·	–	–	–	–	·	·
Cc1cccc(NC(=S)NNC(=O)COc2ccc(Cl)cc2Cl)c1	–	–	–	–	–	45	–	10
Cc1ccc(NC(=O)CC2C(=O)OCC3CCCCN32)cc1Cl (configuration not stated)	–	–	–	–	–	–	·	·
Cc1c(C(=O)NNC(=S)Nc2ccc(S(N)(=O)=O)cc2)oc2ccccc12	–	–	–	–	–	52.3	–	11.0
Cc1ccc([C@H]2C(C(=O)O)=CC[C@@H](c3ccc4c(c3)OCO4)N2S(=O)(=O)c2ccc(C)cc2)cc1	–	–	–	–	–	63	61	22
COc1ccc(/C=C2/SC(=S)N(CC(=O)O)C2=O)cc1OCc1ccc(Cl)cc1	–	–	–	–	–	–	·	·
CN1C(=O)CC(N2CCC(C(N)=O)(N3CCCCC3)CC2)C1=O (configuration not stated)	–	–	–	–	–	–	·	·
N#Cc1ccc(-c2csc(NC(=O)c3ccc(N4C(=O)CCC4=O)cc3)n2)cc1	–	–	–	–	–	–	·	·
COc1ccccc1-c1cc(-c2ccccc2)nc(SCC(=O)O)c1C#N	–	–	–	–	–	47.2	37.1	9.6
O=C(CN1CCN(c2ccccc2)CC1)c1ccc2cc[nH]c2c1	–	–	–	–	–	–	·	·
FC(F)(F)c1cc(CNC2CCC23CCC(c2ccccc2)CC3)ccc1Cl (configuration not stated)	–	·	–	–	–	·	·	·
Cc1csc(NC(=O)CSc2nc3[nH]c(=O)cc(O)c3s2)n1	–	–	–	–	–	–	·	·
CCN=C(Nc1ccc2c(c1)OCO2)SC1CC(=O)N(c2ccc(OC)cc2)C1=O (configuration not stated)	–	–	–	–	–	–	·	·
O=C(CN1CCCC1)Nc1cccc(Cl)c1	–	–	–	–	–	–	·	·
CCC(C(=O)O)n1nnc(-c2ccc(-c3ccc(OC)cc3)cc2)n1 (configuration not stated)	–	–	–	–	–	47.8	35.8	10.2
Cc1oc2c(cc(NS(=O)(=O)c3ccc4c5c(cccc35)C(=O)N4)c3ccccc32)c1C(=O)OC(C)C	–	–	–	–	–	36.6	38.1	17.4
O=C(CCCN1C(=O)/C(=C/c2cccs2)SC1=S)Nc1ccc(C(=O)O)cc1	–	–	–	–	–	42	39	7.8
Cc1ccc(N2NC(=O)/C(=C\c3cc4c(cc3[N+](=O)[O-])OCO4)C2=O)cc1C	–	–	–	23.8	–	63.8	44.6	18.0
